# Source: PubChem BioAssay (NCATS)
# Results filed as inconclusive are left out. A call without a number means that no potency is given here. Calls of active or inactive are those of the source. Unless noted, calls follow the shape of the dose curve; as a rule, active = well fitted curve in the direction sought with a large enough effect; inconclusive = small, poorly fitted or top-dose-only effect, or another doubt; inactive = no such curve, though single readings can be large; an effect the other way counts as inactive or inconclusive.
# Columns and labels:
# [1] = biological target: Hexokinase-4 (Homo sapiens) + Glucokinase regulatory protein (Homo sapiens) (UniProt P35557+Q14397); experiment: qHTS assay for inhibitors of recombinant human GCK-GKRP interaction: HTRF assay (AID 743207)
# In short: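 After 60 min equilibration at room temperature with anti-FLAG XL665 and anti-GST antibodies, FRET ratio (665/615 nm, excitation 320 nm) was read. Proteins: GST-GCK and FLAG-GKRP, each 5 nM, plus 2 uM S6P, pH 7.1 buffer; GCK-free wells define minimum signal.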
# [2] = qHTS Assay for Identifying Gametocytocidal Compounds (AID 743244);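 also: actives lower the fluorescent signal which means gametocytes are killed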; conditions: P. falciparum 3D7 stage III-V gametocytes, alamarBlue, 72 h; max response: hits give low values
# In short: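 3D7 gametocytes, stages III–V, 20,000/well; cpd 72 h, 37 °C/5% CO2; + alamarBlue 24 h; fluor. Ex 525/Em 598.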
# [3] = Natriuretic polypeptide receptor (hNpr1) antagonism - Pilot counterscreen GloSensor control cell line (AID 1347045; calls by dose curve; also: series mostly up to about 38 µM)
# In short: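 Control counterscreen: luciferase cGMP-biosensor HEK293 cells (no Npr1) received compound for 30 min at room temperature after GloSensor substrate loading. Luminescence was measured before and 20 min after soluble guanylyl cyclase activation by 50 uM nitroprusside.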
# [4] = NS1 protein of Zika virus - qHTS assay to identify small molecule inhibitors in human HEK 293 cells (AID 1347053); also: series mostly up to about 46 µM; nearly all actives have a fitted effect of over 55% in size
# In short: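 Readout was TR-FRET using paired anti-NS1 antibodies after 24 h infection of HEK 293 cells with ZIKV MR766 (MOI = 0.5). Compound preceded virus by 1 h; reduced signal reflects lower NS1 expression.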
# [5] = biological target: T1, Tyrosine-protein phosphatase non-receptor type substrate 1 (Homo sapiens) + Leukocyte surface antigen CD47 (Homo sapiens) (UniProt P78324+Q08722); experiment: CD47-SIRPalpha protein protein interaction - LANCE assay qHTS validation (AID 1347057; active = well fitted curve in the direction sought with a large enough effect in the signal ratio, with a control signal flat, not every such curve was filed as active; the % refers to the signal ratio; also: series mostly up to about 38 µM)
# In short: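 Inhibition of soluble CD47/SIRPalpha ectodomain association by titrated compounds, measured as 665/615 nm time-resolved FRET ratio after sequential 30 min room-temperature incubations.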
# [6] = biological target: T1, Tyrosine-protein phosphatase non-receptor type substrate 1 (Homo sapiens) + Leukocyte surface antigen CD47 (Homo sapiens); experiment: CD47-SIRPalpha protein protein interaction - HTRF assay qHTS validation (AID 1347058; active = well fitted curve in the direction sought with a large enough effect in the signal ratio, not every such curve was filed as active; the % refers to the signal ratio; also: series mostly up to about 38 µM)
# In short: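 Soluble extracellular domains (6His-CD47, Avi-tag-biotinylated SIRPalpha) in PBS pH 7.4 with 0.05% IGEPAL CA-630. Compounds were preincubated 30 min at RT with CD47 and anti-His-Eu, then SIRPalpha and SAV-XL665 were added. TR-FRET 665/615 ratio.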
# [7] = biological target: T1, Tyrosine-protein phosphatase non-receptor type substrate 1 (Homo sapiens) + Leukocyte surface antigen CD47 (Homo sapiens); experiment: CD47-SIRPalpha protein protein interaction - Alpha assay qHTS validation (AID 1347059);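 also: bead proximity luminescence from CD47 binding SIRPalpha after compound preincubation with SIRPalpha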
# In short: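 AlphaScreen signal between CD47-His (12.5 nM) and biotin-SIRPalpha (25 nM) soluble extracellular domains, bead-captured via Ni-NTA and streptavidin. Compounds, in 7-point titrations, met SIRPalpha 30 min before CD47; PBS pH 7.4 with 0.05% IGEPAL.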
# [8] = biological target: Parathyroid hormone/parathyroid hormone-related peptide receptor (Homo sapiens) (UniProt Q03431); experiment: qHTS for PTHR1 Agonists: Optimization Screen against the NCGC LOPAC library (AID 1347079);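 also: GloSensor cAMP luminescence in HEK-293 GP2 cells expressing human PTHR1 with IBMX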
# In short: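 HEK-293 GP2 cells, PTHR1 + GloSensor cAMP; 3000 cells/well, o/n. Luciferin + IBMX 0.5mM each (stock), 1 hr 37C. Cpd titration, 1 hr 37C. Lum after 15 min RT. Ctrl M-PTH(1-15) top 10uM.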
# [9] = tested on: Zika virus NS2B-NS3 protease; experiment: Primary screen GU AMC qHTS for Zika virus inhibitors (AID 1347154); also: nearly all actives have a fitted effect of over 70% in size
# In short: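 Fluorogenic AMC-substrate cleavage by noncovalent NS2B-NS3 protease complex (25 nM, pH 8.0 Tris buffer with Tween 20) followed for 15 minutes at room temperature (~20% conversion). Percent inhibition from ex340/em450 signal change, fitted by 4-parameter Hill equation.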
# [10] = qHTS to identify inhibitors of the type 1 interferon - major histocompatibility complex class I in skeletal muscle: primary screen against the NCATS LOPAC collection (AID 1347405);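 also: lytic HiBiT luminescence reporting HLA-B protein level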
# In short: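 After 24 h at 37 C with compounds (7-point, 1:4.3 dilutions, 46 uM top final) plus 4 ng/ml IFN-beta, luminescence from lytic HiBiT detection was measured. HLA-B*08:01 in C25cl48 myoblasts carried an endogenous C-terminal HiBiT tag; medium lacked dexamethasone.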
# [11] = qHTS for inhibitors of adenylyl cyclases using a fission yeast platform: a pilot screen against the NCATS LOPAC library (AID 1347410)
# In short: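 GFP from fbp1-GFP reporter, read by Acumen laser cytometry, indicates AC inhibition in fission yeast expressing AC9, GNAS and PDE4D2. Cells grown 18 h in the dark at 30C with compounds, final up to 57 uM.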
# [12] = biological target: Single-stranded DNA cytosine deaminase (Homo sapiens) (UniProt Q9GZX7); experiment: Validation qHTS assay for inhibitors of Activation Induced Cytidine Deaminase (AID): AID signal (AID 1347429)
# In short: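 Compounds (final up to 114 uM) preincubated with AID plus UDG; 250 nM DJC20/DJC23 substrate mix (4x stock) added, 4 hr at room temperature, then NaOH, 30 min. Read 1 fluorescence at 540 nm excitation, 590 nm emission.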
# [13] = Primary qHTS for inhibitors of La Crosse Virus (LACV) - induced cell death in SH-SY5Y cells (AID 1508616);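 also: top concentration of the series differs between compounds; higher means more rescue of cells from virus-induced death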
# In short: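 Rescue of virus-induced death was read as ATPLite luminescence after 6 days at 37C, scaled between DMSO wells with LACV and without virus. Cells were SH-SY5Y, 6000/well, infected at 0.01 MOI after compound addition.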
# [14] = biological target: Calcium and integrin-binding protein 1 (Homo sapiens) (UniProt Q99828); experiment: Validation qHTS for Identification of Calcium Integrin Binding protein 1 (CIB1) Competitor (AID 1508618)
# In short: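 Fluorescence polarization with 1 uM CIB1-GST and 100 nM FITC-alphaIIb peptide in HEPES pH 7.4, NaCl, 5 mM CaCl2, Tween20. Compounds at up to 114 uM final, preincubated with protein 15 min; read after 15 min more at RT.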
# [15] = Primary qHTS for small molecule stabilizers of the endoplasmic reticulum resident proteome: Secreted ER Calcium Modulated Protein (SERCaMP) assay (AID 1508630)
# In short: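 The SH-SY5Y reporter protocol was run at 3 concentrations up to 38.3 uM (primary) or 11 concentrations (follow-up): 16 h compound, 100 nM thapsigargin for 4 h, then extracellular luciferase luminescence.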
# [16] = biological target: N-terminal Xaa-Pro-Lys N-methyltransferase 1 (Homo sapiens) (UniProt Q9BV86); experiment: Confirmatory qHTS for Inhibitors of N-terminal methyltransferase 1 (NTMT1): MTaseGlo Assay (AID 1645874); also: potency is read from the fitted curve at half-maximal effect; nearly all actives have a fitted effect of over 65% in size
# In short: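 Inhibition was derived from luminescence after SAH-to-ATP conversion, scaled between no-enzyme and DMSO wells, then fitted by 4-parameter Hill. Conditions: 125 nM NTMT1, 100 uM SAM, 1 uM SPKRIA, 30 min RT.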
# [17] = biological target: Metallo-beta-lactamase type 2 (Klebsiella pneumoniae) (UniProt C7C422); experiment: qHTS to identify inhibitors of the New Delhi Metallo-beta-lactamase (NDM): assay validation screen against the NCATS LOPAC Collection (AID 1794843);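 also: nitrocefin turnover by NDM-1 measured as 485 nm absorbance at plateau; series mostly up to about 38 µM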
# In short: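 NDM-1 at 2 nM final in 50 mM HEPES pH 7.0, 1 uM ZnSO4, 0.01% Tween20, preincubated with LOPAC compounds pinned in DMSO; 50 uM nitrocefin (stock) added. Hydrolysis read as absorbance at 485 nm in the plateau phase.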
# [18] = biological target: Glutathione peroxidase 1 (Homo sapiens) (UniProt P07203); experiment: Primary qHTS Assay for Inhibitors of Recombinant Selenoprotein Glutathione Peroxidase 1 (GPX1) (AID 1845191); also: nearly all actives have a fitted effect of over 65% in size
# In short: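 NADPH consumption tracked by fluorescence at 340/450 nm between t=0 and t=15 min, room temperature. Final mix: 10 nM GPX1, 100 nM glutathione reductase, 1 mM GSH, 0.5 mM NADPH, 0.5 mM cumene hydroperoxide, 0.01% BSA; 30 min compound–enzyme preincubation.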
# [19] = biological target: Phospholipid hydroperoxide glutathione peroxidase GPX4 (Homo sapiens) (UniProt P36969); experiment: Primary qHTS Assay for Inhibitors of Recombinant Selenoprotein Glutathione Peroxidase 4 (GPX4) (AID 1845192); conditions: outcome: dose series up to 50 µM unless noted; also: nearly all actives have a fitted effect of over 65% in size
# In short: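 NADPH consumption followed by fluorescence at 340/450 nm, t=0 and after 15 min at room temperature. Reaction started with cumene hydroperoxide (0.5 mM final) after 30 min compound–GPX4 preincubation; final 200 nM GPX4, 100 nM GR, 1 mM GSH, 0.5 mM NADPH.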
# T1 sequence (P78324 whole entry, looked up, the tested form may be a part): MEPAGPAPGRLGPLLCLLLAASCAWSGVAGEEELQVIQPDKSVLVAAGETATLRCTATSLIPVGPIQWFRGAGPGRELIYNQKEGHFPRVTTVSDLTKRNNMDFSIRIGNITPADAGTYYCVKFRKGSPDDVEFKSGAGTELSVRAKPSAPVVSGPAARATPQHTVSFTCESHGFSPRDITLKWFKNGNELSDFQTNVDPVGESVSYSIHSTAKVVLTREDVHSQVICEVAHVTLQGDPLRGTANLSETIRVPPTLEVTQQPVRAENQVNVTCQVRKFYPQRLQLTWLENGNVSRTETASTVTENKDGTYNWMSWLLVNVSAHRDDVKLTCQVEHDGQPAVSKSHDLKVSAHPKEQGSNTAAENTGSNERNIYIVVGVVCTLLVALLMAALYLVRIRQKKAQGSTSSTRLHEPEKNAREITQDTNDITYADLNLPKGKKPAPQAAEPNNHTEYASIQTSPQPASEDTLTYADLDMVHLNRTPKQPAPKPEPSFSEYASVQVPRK
# T1 sequence (Q08722 whole entry, looked up, the tested form may be a part): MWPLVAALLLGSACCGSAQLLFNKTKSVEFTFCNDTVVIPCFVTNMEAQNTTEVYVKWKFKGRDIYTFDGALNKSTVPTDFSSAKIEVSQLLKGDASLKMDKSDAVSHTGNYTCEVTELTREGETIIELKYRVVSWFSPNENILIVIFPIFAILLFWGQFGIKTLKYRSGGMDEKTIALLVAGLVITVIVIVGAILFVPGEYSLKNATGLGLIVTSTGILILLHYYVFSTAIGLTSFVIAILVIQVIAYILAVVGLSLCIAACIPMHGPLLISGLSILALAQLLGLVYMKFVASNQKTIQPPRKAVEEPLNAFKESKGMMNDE
# Sequence of Calcium and integrin-binding protein 1 (Homo sapiens) (Q99828 whole entry, looked up): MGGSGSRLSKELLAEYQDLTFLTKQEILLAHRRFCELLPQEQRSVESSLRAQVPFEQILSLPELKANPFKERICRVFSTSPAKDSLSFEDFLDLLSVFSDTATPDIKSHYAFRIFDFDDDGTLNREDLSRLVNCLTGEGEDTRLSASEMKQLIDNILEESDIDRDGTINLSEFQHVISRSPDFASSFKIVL
# Sequence of N-terminal Xaa-Pro-Lys N-methyltransferase 1 (Homo sapiens) (Q9BV86 whole entry, looked up): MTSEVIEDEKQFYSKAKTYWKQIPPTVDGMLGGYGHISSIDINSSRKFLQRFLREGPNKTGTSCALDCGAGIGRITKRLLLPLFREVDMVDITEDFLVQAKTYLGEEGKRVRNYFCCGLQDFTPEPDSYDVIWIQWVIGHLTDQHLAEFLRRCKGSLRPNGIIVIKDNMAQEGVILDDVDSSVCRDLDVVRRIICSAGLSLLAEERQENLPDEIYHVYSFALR
# Sequence of Phospholipid hydroperoxide glutathione peroxidase GPX4 (Homo sapiens) (P36969 whole entry, looked up): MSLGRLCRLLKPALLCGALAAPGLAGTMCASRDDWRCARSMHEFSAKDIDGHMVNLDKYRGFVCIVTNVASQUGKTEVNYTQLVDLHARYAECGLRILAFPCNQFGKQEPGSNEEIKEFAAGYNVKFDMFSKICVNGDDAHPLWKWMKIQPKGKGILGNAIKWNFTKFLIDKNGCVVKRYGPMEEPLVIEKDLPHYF
# Sequence of Metallo-beta-lactamase type 2 (Klebsiella pneumoniae) (C7C422 whole entry, looked up): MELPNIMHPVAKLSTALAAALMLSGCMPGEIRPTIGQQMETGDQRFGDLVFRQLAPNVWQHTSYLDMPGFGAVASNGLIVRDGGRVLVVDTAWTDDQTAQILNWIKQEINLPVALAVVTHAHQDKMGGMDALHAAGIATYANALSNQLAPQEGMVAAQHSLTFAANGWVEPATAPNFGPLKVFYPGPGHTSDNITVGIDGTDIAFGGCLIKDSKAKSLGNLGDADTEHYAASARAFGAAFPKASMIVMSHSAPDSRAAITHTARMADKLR
# Sequence of Glutathione peroxidase 1 (Homo sapiens) (P07203 whole entry, looked up): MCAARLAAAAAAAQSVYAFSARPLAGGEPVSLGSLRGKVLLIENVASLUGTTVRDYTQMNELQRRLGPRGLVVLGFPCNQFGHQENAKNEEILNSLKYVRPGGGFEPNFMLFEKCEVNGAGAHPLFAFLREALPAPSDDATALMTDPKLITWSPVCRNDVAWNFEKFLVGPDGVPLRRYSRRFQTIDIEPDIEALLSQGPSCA
# Sequence of Hexokinase-4 (Homo sapiens) + Glucokinase regulatory protein (Homo sapiens) (P35557 whole entry, looked up): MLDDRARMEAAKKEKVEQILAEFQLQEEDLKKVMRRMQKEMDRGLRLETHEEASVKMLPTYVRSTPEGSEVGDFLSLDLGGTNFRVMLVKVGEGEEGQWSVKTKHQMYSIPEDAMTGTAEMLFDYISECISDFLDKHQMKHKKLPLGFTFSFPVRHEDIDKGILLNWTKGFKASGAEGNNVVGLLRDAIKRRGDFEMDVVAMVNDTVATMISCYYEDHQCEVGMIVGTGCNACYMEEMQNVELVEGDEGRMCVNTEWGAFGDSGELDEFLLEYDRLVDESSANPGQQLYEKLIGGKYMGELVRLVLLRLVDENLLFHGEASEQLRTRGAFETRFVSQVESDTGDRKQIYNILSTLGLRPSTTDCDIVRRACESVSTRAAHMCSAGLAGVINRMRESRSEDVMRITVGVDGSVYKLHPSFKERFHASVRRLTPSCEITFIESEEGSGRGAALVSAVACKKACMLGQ
# Sequence of Hexokinase-4 (Homo sapiens) + Glucokinase regulatory protein (Homo sapiens) (Q14397 whole entry, looked up): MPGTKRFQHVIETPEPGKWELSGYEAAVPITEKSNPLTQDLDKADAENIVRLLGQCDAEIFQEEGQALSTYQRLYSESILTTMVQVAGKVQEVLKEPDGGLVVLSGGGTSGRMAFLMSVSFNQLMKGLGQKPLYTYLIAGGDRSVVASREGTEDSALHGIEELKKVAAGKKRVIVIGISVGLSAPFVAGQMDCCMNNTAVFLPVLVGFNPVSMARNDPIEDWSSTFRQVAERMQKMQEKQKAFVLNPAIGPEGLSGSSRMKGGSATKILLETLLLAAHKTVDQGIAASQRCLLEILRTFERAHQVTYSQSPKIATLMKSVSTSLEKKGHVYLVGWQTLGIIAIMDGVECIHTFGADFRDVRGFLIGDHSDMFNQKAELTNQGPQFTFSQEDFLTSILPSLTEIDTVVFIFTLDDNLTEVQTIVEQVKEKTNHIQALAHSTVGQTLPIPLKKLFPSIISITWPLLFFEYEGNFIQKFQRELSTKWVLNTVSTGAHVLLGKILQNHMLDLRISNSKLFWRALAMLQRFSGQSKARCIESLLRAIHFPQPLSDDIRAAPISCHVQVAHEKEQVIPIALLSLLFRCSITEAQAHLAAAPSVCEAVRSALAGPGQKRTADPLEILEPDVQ
# Sequence of Parathyroid hormone/parathyroid hormone-related peptide receptor (Homo sapiens) (Q03431 whole entry, looked up): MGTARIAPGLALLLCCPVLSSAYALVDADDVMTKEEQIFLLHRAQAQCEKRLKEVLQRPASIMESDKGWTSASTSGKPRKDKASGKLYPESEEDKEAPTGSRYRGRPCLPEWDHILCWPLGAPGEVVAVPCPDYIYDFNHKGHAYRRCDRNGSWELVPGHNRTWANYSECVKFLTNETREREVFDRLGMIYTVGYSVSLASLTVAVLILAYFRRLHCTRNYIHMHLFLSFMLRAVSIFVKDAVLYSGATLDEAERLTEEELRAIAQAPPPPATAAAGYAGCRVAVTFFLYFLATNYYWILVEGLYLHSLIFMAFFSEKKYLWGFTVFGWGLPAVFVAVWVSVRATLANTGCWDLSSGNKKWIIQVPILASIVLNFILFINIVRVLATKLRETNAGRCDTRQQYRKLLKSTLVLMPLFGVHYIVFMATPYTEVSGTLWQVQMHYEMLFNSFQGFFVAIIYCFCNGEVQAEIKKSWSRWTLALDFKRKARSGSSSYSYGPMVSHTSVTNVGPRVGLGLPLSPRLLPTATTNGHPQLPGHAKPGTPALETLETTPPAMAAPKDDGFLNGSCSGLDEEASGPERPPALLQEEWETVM
# Sequence of Single-stranded DNA cytosine deaminase (Homo sapiens) (Q9GZX7 whole entry, looked up): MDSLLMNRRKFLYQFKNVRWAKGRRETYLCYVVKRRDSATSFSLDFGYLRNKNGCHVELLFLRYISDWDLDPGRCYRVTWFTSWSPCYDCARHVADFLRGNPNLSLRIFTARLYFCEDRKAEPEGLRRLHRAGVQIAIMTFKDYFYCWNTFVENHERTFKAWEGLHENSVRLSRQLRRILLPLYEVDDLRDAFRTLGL
structure (smiles),measurement,setting,value
Cc1cccc(/C=C/c2ccccc2)n1,outcome,[1],inactive
same,max response,[2],6.48% (inactive)
same,Potency,[3],inactive
same,outcome,[4],inactive
same,outcome,[5],inactive
same,outcome,[6],inactive
same,Potency,[7],inactive
same,outcome,[8],inactive
same,Potency,[9],inactive
same,Potency,[10],inactive
same,outcome,[11],inactive
same,Potency,[12],inactive
same,outcome,[13],inactive
same,outcome,[14],inactive
same,Potency,[15],inactive
same,Potency,[16],27.4 µM (active)
same,Potency,[17],inactive
same,Potency,[18],inactive
same,Potency,[19],inactive
